Screens (PubChem BioAssay)
SARS PLpro yeast: qHTS of Yeast-based Assay for SARS-CoV PLP; Potency, µM (titrated, usually from 32.9 µM), for the others: at the highest dose activity, positive = growth rescue, hits mostly activators; AID 485353, 2010; 330,000 compounds, 0.19% hits; S. cerevisiae expressing SARS-CoV PLpro, growth rescue; calls by dose curve; also: potency is read from the fitted curve at half-maximal effect; 0% is about no effect; nearly all actives have a fitted effect of over 55% in size
Pf growth 96h: Primary qHTS for delayed death inhibitors of the malarial parasite plastid, 96 hour incubation; P. falciparum luciferase reporter growth, 96 h; Potency, µM (highest dose often 28.7 µM), for the others: at the highest dose activity change, negative = inhibition, hits mostly inhibitors; 320,000 compounds, 6.9% hits; AID 504834, 2011; also: potency is read from the fitted curve at half-maximal effect; % is scaled to controls: 0 for no effect and ±100 for the full control effect
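Luminescence readout: decreased luciferase signal marks inhibited growth of reporter-expressing P. falciparum in infected red cells (2% hematocrit, 0.05% parasitemia final), exposed to compound two generations (96 h, 37 C, 5% CO2).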
CHX counter: Cycloheximide Counterscreen for Small Molecule Inhibitors of Shiga Toxin; cell reporter, cycloheximide protein synthesis inhibition counterscreen; max response, %; 300,000 compounds, 12% hits; AID 2314, 2010; in the data active = max response mostly above about 13%, no sharp cut-off; inactive = mostly below about 14%; also: read at 38.3 µM for the half of the compounds with a filed dose; 0% is about no effect
Pf growth 48h: Primary qHTS for delayed death inhibitors of the malarial parasite plastid, 48 hour incubation; P. falciparum luciferase growth in erythrocytes, 48 h; Potency, µM (doses to about 28.7 µM), without a hit: at the top dose activity change, negative = inhibition, actives largely listed as inhibitors; 310,000 compounds, 5.9% hits; also: potency is read from the fitted curve at half-maximal effect; % is scaled to controls: 0 for no effect and ±100 for the full control effect
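A one-generation exposure of luciferase-tagged malaria parasites in RPMI 1640/Albumax erythrocyte culture, 37 C and 5% CO2. Inhibition is inferred from decreased luminescence after adding detection reagent.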
Shiga toxin inh: A qHTS for Small Molecule Inhibitors of Shiga Toxin; Vero cells, Shiga toxin protein synthesis inhibition reporter; inhibition, % at 38.7 µM; 290,000 compounds, 9.2% hits; AID 2315, 2010; in the data active = inhibition mostly above about 28%, no sharp cut-off; inactive = mostly below about 43%; also: 0% is about no effect
AMA1 RON2 block: qHTS for Inhibitors of AMA1-RON; Towards Development of Antimalarial Drug Lead: Primary Screen; 360,000 compounds, 0.2% hits; AlphaScreen AMA1-biotinylated RON2 peptide binding; Potency, µM (top dose mostly 58.2 µM), inactives show top-dose activity change, negative = inhibition, most hits filed as inhibitors; AID 720542, 2013;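 also: potency is read from the fitted curve at half-maximal effect; 0% = vehicle wells and -100% = peptide control; nearly all actives have a fitted effect of over 45% in size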
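AMA1 (3D7) with his tag at 25 nM final met compounds first, then biotinylated RON2 peptide at 25 nM; detection used donor plus acceptor beads, 10 µg/mL apiece, read by AlphaScreen after 30 min at room temperature.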
An asterisk follows results filed as active; i = inactive; ? = inconclusive; . = no result given; + = active, no number; [ ] = another dose, or the depositor's remark. Rows were chosen to be rich in hits. Some 19% of all compounds tested hit in one or more screens of this group. Unless noted, calls follow the shape of the dose curve; as a rule, active = well fitted curve in the direction sought with a large enough effect; inconclusive = small, poorly fitted or top-dose-only effect, or another doubt; inactive = no such curve, though single readings can be large; an effect the other way counts as inactive or inconclusive.

SMILES	SARS PLpro yeast	Pf growth 96h	CHX counter	Pf growth 48h	Shiga toxin inh	AMA1 RON2 block
CCN(c1ccccc1)S(=O)(=O)c1ccc(OC)c(NC(=O)c2c(C)noc2C)c1	-5%	18%	.	23%	.	-5%
CN(C)c1nc(NS(=O)(=O)c2ccc(Cl)cc2)nc(N(C)C)n1	11%	-9%	-6	-3%	-2	0%
COc1cc(C(=O)Nc2ccc(S(=O)(=O)N3CCOCC3)cc2)c([N+](=O)[O-])cc1OC	0%	-2%	1	0%	-8	-2%
CC(C)CN1C(=O)/C(=C/c2cccs2)NC1=S	-17%	-21%	11	-19%	13	11%
O=C(NCCCN1CCN(CCCNC(=O)c2ccccc2F)CC1)c1ccccc1F	-4%	2%	-2	4%	-3	0%
COc1ccc(C)cc1COC(=O)c1[nH]c(C)c(C(C)=O)c1C	0%	12µM*	-2	?	5	-8%
O=C(NCCc1nc2ccccc2[nH]1)/C(=C/c1ccco1)NC(=O)c1ccc(Br)o1	-10%	36%	-3	-3%	1	40%
CCOc1ccc(C(=O)NCc2ccco2)cc1	4%	13%	41*	.	63*	5%
CC(C)COc1ccc(C(=O)NCc2ccco2)cc1	-2%	.	14*	12µM*	36*	5%
Cc1nc(C2CCC3C4CCC5=CC(=O)CC[C@]5(C)C4CC[C@]23C)cs1 (stereo partly drawn)	1%	-13%	-5	-6%	-7	.
c1ccc2c(c1)OCC(CN1CCCCC1)O2 (stereo not drawn)	.	?	.	-3%	.	.
O=C(NCO)c1cccnc1	.	.	.	.	.	-5%
Cc1nc2c(-c3ccccc3)cnn2c(N2CCOCC2)c1C	-1%	180%	47*	187%	98*	41%
Cn1cc(S(=O)(=O)N2CCNCC2)cc1C(N)=O	2%	.	.	.	.	-3%[11.6 µM]
O=C(CN1CCOCC1)Nc1cc(C(F)(F)F)ccc1Cl	-3%	12µM*	12	?	-3	-3%
Cc1c(C)c2ccc(OC3CCCCC3=O)cc2oc1=O (stereo not drawn)	-3%	?	24*	22%	26	0%
FC(F)(F)c1ccc(-c2nnc(-c3ccccn3)c(-c3ccccn3)n2)nc1	1%	30%	4	-1%	21	40%
O=C(/C=C/c1ccc(Cl)c(Cl)c1)NCc1ccco1	-44%	1.9µM*	11	-27%	+	-20%
Nc1ccccc1SC(CC(=O)c1ccccc1)c1cccc([N+](=O)[O-])c1 (stereo not drawn)	.	.	.	.	.	-6%
COCCN(C(=O)CSCc1ccccc1)c1c(N)n(Cc2ccccc2)c(=O)[nH]c1=O	-2%	16%	-2	7%	-9	-2%
O=C(NNC(=O)C1CCCC1)c1cc([N+](=O)[O-])cc([N+](=O)[O-])c1	3%	-14%	.	2%	.	22%
O=C(COC(=O)/C=C/c1ccccc1Cl)Nc1cccnc1Cl	-20%	.	.	.	.	-7%
Cc1c(CC(=O)O)c(=O)oc2cc(OCc3ccc(Br)cc3)ccc12	-1%	50%	16*	.	27	-3%
CN(Cc1ccccc1C(F)(F)F)C(=O)C1CCC(=O)N(CC2CCCCC2)C1 (stereo not drawn)	.	.	.	.	.	-1%
Cc1ccc(C(=O)NCCc2ccccc2)cc1N1CCCC1=O	?	?	13	33%	26	1%
SMILES	SARS PLpro yeast	Pf growth 96h	CHX counter	Pf growth 48h	Shiga toxin inh	AMA1 RON2 block
Fc1ccccc1CSc1nnc(-c2cccs2)o1	-14%	.	44*	183%	88*	23%
Cc1cc2c(cc1Cl)C(c1ccccc1C)CC(=O)O2 (stereo not drawn)	.	.	-8	.	i	.
COC(=O)c1[nH]c2cc(OC)ccc2c1NC(=O)CN1CCN(c2cccc(C)c2)C(C)C1 (stereo not drawn)	-22%	10µM*	14	12µM*	6	-26%
COCC(C)NC(=O)c1noc2c1CCc1cc(OC)ccc1-2 (stereo not drawn)	-10%	2%	33*	144%	83*	9%
Nc1nnc(SCC(=O)OCc2ccc(F)cc2)s1	1%	-16%	-6	-12%	-9	-1%
COc1cccc(OCc2cc(C(=O)N3CCNC(=O)C3Cc3ccccc3)no2)c1 (stereo not drawn)	-2%	14%	40*	?	74*	-4%
CCOC(=O)c1cc(NC(=O)Nc2cc(C)ccn2)c(C)nc1C	1%	34%	14	16%	39*	-12%
c1ccc(CN2c3ccccc3-c3nc4ccccc4n3C2c2ccccn2)cc1 (stereo not drawn)	-15%	4.1µM*	-3	7.4µM*	15	-8%
Cc1cc(NS(=O)(=O)c2ccc(NC(=O)/C=C/c3ccc(Br)cc3)cc2)no1	?	-32%	-2	-3%	-6	-2%
COC(OC)c1ccnc(-c2ccc(OC(C)=O)cc2)n1	4%	125%	22*	28%	50	29%
COc1ccc(N=Cc2c(O)n(-c3cccc(C)n3)c(=O)c3ccccc23)c(OC)c1	2%	24%	-3	20%	11	9%
C=C(C)c1cccc(C(C)(C)NC(=O)N2CCC(C)CC2)c1	-3%	-8%	-4	.	-2	19%
COc1ccc(N=C2C(=Nc3ccc(OC)cc3)N(c3ccc(N(C)C)cc3)C(=S)N2c2ccc(OC)cc2)cc1	-11%	.	1	5%	-6	-15%
COc1ccccc1-n1c(CNC(=O)c2ccco2)nnc1SCC(=O)Nc1ccc(F)cc1	7%	45%	-10	-13%	-6	1%
O=C(/C=C/c1ccc([N+](=O)[O-])s1)N1CCN(c2ccccc2)CC1	1%	?	-2	?	-9	0%
Cc1cc(C(=O)NC2CCCN(Cc3ccc(Cl)cc3)C2)c(C)o1 (stereo not drawn)	-5%	?	-1	10µM*	-8	5%
COc1cccc(NC(=O)CN(C)C(=O)c2c(C)noc2C)c1	3%	14%	.	10%	.	3%
CC1CCCC(C)N1CCCNC(=O)c1ccc2nc(N3CCCCC3)sc2c1 (stereo not drawn)	4%	?	18*	?	59*	-1%
Cn1c(SCC(=O)c2ccc3c(c2)Cc2ccccc2-3)nnc1-c1cccc(N)c1	-28%	?	20*	?	14	2%
Cc1nn(-c2ccccc2)c2sc(C(=O)NCCN3CCOCC3)cc12	-11%	3.7µM*	3	?	-14	-12%
O=C(N/N=C/c1sc(N2CCOCC2)nc1-c1ccccc1)c1ccccc1F	0%	?	-1	?	-8	7%
CC(C)N(Cc1nccn1C)C(=O)c1cc(COc2cccc(C(F)(F)F)c2)on1	1%	-14%	-6	10%	-4	-1%
CN(CC1COc2ccccc2O1)C(=O)c1ccc(Cl)c(S(=O)(=O)N2CCCCCC2)c1 (stereo not drawn)	-4%	?	.	?	.	0%
